Data as given in PubChem BioAssay AID1159580 (chemical genetic matrix, 2015).
Several values for one entry are separate records, joined by “and”; a condition that tells them apart may be missing. Equal entries are not always repeated. In all, about 5,500 compounds went through this assay and about 2,000 (36%) were called active. About 18% were inconclusive and are not listed. Rule as the data show it: active = normalized growth mostly below about 0.91 (no sharp cut-off); inconclusive = no clear call, values can overlap the other calls; inactive = mostly above about 0.92. This is one part of the list.

Assay: chemical genetic growth profiling, strain panel (AID 1159580);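 also: tested at 20 µM; growth read once vehicle control cultures reached saturation at 30 °C; 1 = growth at the plate median or of vehicle wells; lower values mean less growth of the strain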
Settings: S. cerevisiae deletion strains, growth OD

Measured: normalized growth

CC(=O)O[C@@H]1CC2C(C)(CC[C@H](O)C2(C)C)C2CC[C@]3(C)C(=CC(=O)O[C@H]3c3ccoc3)C21C (stereo not given in full)
inactive: locus YAL013W, strain DEP1, stronger effect = lower value 0.999 | locus YAL021C, strain ccr4, stronger effect = lower value 0.995 | locus YAL026C, strain drs2, stronger effect = lower value 1 | locus YAL030W, strain snc1, stronger effect = lower value 0.998 | locus YBL061C, strain skt5, stronger effect = lower value 1.02 | locus YBR009C, strain hhf1, stronger effect = lower value 1.02 | locus YBR021W, strain FUR4, stronger effect = lower value 0.868 | locus YBR023C, strain chs3, stronger effect = lower value 1 | locus YBR171W, strain sec66, stronger effect = lower value 1 | locus YBR229C, strain ROT2, stronger effect = lower value 1 | locus YBR231C, strain swc5, stronger effect = lower value 1 | locus YBR279W, strain paf1, stronger effect = lower value 1 | locus YCL011C, strain gbp2, stronger effect = lower value 0.995 | locus YCL016C, strain dcc1, stronger effect = lower value 1 | locus YCL029C, strain bik1, stronger effect = lower value 0.999 | locus YCL061C, strain MRC1, stronger effect = lower value 0.999 | locus YCL069W, strain vba3, stronger effect = lower value 1.02 | locus YCR088W, strain abp1, stronger effect = lower value 1 | locus YDL005C, strain med2, stronger effect = lower value 0.986 | locus YDL035C, strain GPR1, stronger effect = lower value 1.02 | locus YDL040C, strain nat1, stronger effect = lower value 1 | locus YDL074C, strain BRE1, stronger effect = lower value 1.02 | locus YDL101C, strain DUN1, stronger effect = lower value 1 | locus YDL134C, strain PPH21, stronger effect = lower value 0.984 | locus YDL185W, strain tfp1, stronger effect = lower value 1 | locus YDL192W, strain arf1, stronger effect = lower value 1 | locus YDR001C, strain nth1, stronger effect = lower value 1 | locus YDR069C, strain doa4, stronger effect = lower value 1.02 | locus YDR101C, strain arx1, stronger effect = lower value 0.994 | locus YDR137W, strain rgp1, stronger effect = lower value 0.988 | locus YDR150W, strain NUM1, stronger effect = lower value 1.01 | locus YDR159W, strain sac3, stronger effect = lower value 1.01 | locus YDR162C, strain NBP2, stronger effect = lower value 1 | locus YDR195W, strain ref2 0.992 | locus YDR297W, strain sur2, stronger effect = lower value 1 | locus YDR318W, strain mcm21, stronger effect = lower value 0.993 | locus YDR334W, strain swr1, stronger effect = lower value 1 | locus YDR335W, strain msn5, stronger effect = lower value 1.02 | locus YDR388W, stronger effect = lower value 0.996 | locus YDR392W, strain spt3, stronger effect = lower value 0.952 | locus YDR502C, strain sam2, stronger effect = lower value 0.975 | locus YEL003W, strain gim4, stronger effect = lower value 1.02 | locus YEL037C, strain rad23, stronger effect = lower value 1.01 | locus YEL061C, strain CIN8 (second series), stronger effect = lower value 1.01 | locus YEL061C, strain CIN8, stronger effect = lower value 1 | locus YER015W, strain faa2, stronger effect = lower value 1 | locus YER016W, strain bim1, stronger effect = lower value 0.99 | locus YER110C, stronger effect = lower value 0.987 | locus YER111C, strain swi4, stronger effect = lower value 0.998 | locus YER155C, strain BEM2 (second series), stronger effect = lower value 1 | locus YER155C, strain BEM2, stronger effect = lower value 0.993 | locus YER167W, strain BCK2, stronger effect = lower value 1.01 | locus YFR010W, strain ubp6, stronger effect = lower value 1.01 | locus YGL078C, strain dbp3, stronger effect = lower value 0.993 | locus YGL086W, strain mad1, stronger effect = lower value 0.996 | locus YGL167C, strain pmr1, stronger effect = lower value 0.999 | locus YGL173C, strain kem1, stronger effect = lower value 1.01 | locus YGL227W, strain vid30, stronger effect = lower value 0.994 | locus YGL240W, strain doc1, stronger effect = lower value 0.99 | locus YGL248W, strain PDE1, stronger effect = lower value 1 | locus YGL253W, strain hxk2, stronger effect = lower value 0.997 | locus YGR078C, strain PAC10, stronger effect = lower value 0.995 | locus YGR135W, strain pre9, stronger effect = lower value 0.959 | locus YGR229C, strain SMI1, stronger effect = lower value 0.971 | locus YGR252W, strain gcn5, stronger effect = lower value 0.946 | locus YHR013C, strain ard1, stronger effect = lower value 0.983 | locus YHR027C, strain rpn1, stronger effect = lower value 1.02 | locus YHR030C, strain SLT2, stronger effect = lower value 0.996 | locus YHR079C, strain IRE1 (second series), stronger effect = lower value 0.986 | locus YHR079C, strain IRE1, stronger effect = lower value 0.994 | locus YHR094C, strain hxt1, stronger effect = lower value 0.984 | locus YHR129C, strain ARP1, stronger effect = lower value 1.01 | locus YHR142W, strain chs7, stronger effect = lower value 1 | locus YHR200W, strain rpn10, stronger effect = lower value 0.995 | locus YIL066C, strain RNR3, stronger effect = lower value 1.02 | locus YIL073C, strain SPO22, stronger effect = lower value 1.02 | locus YIL125W, strain kgd1, stronger effect = lower value 0.992 | locus YIR030C, strain dcg1, stronger effect = lower value 0.993 | locus YJL092W, strain hpr5, stronger effect = lower value 1.01 | locus YJL095W, strain BCK1 (second series), stronger effect = lower value 1.01 | locus YJL095W, strain BCK1, stronger effect = lower value 1 and 0.986 | locus YJL115W, strain asf1, stronger effect = lower value 0.994 | locus YJL129C, strain trk1, stronger effect = lower value 0.99 | locus YJL134W, strain LCB3, stronger effect = lower value 1 | locus YJL154C, strain vps35, stronger effect = lower value 0.996 | locus YJL164C, strain tpk1, stronger effect = lower value 1 | locus YJL166W, strain qcr8, stronger effect = lower value 1 | locus YJL168C, strain set2, stronger effect = lower value 0.994 | locus YJL187C, strain SWE1 (second series), stronger effect = lower value 1 | locus YJR043C, strain POL32, stronger effect = lower value 1.05 | locus YJR066W, strain TOR1, stronger effect = lower value 0.886 | locus YKL009W, strain mrt4, stronger effect = lower value 0.985 | locus YKL068W, stronger effect = lower value 0.997 | locus YKL085W, strain MDH1 (second series), stronger effect = lower value 0.99 | locus YKL085W, strain MDH1, stronger effect = lower value 0.99 | locus YKL160W, strain elf1, stronger effect = lower value 0.991 | locus YKR001C, strain vps1, stronger effect = lower value 0.978 | locus YKR026C, strain gcn3, stronger effect = lower value 0.995 | locus YKR091W, strain srl3, stronger effect = lower value 0.998 | locus YLL001W, strain dnm1, stronger effect = lower value 0.993 | locus YLL026W, stronger effect = lower value 0.989 | locus YLL041C, strain sdh2, stronger effect = lower value 0.989 | locus YLR027C, strain aat2, stronger effect = lower value 1.01 | locus YLR039C, strain RIC1, stronger effect = lower value 1.05 | locus YLR058C, strain SHM2, stronger effect = lower value 1 | locus YLR102C, strain apc9, stronger effect = lower value 0.99 | locus YLR113W, strain HOG1, stronger effect = lower value 1.04 | locus YLR221C, strain rsa3, stronger effect = lower value 1 | locus YLR258W, strain gsy2, stronger effect = lower value 1.01 | locus YLR262C, strain YPT6 (second series), stronger effect = lower value 1.01 | locus YLR262C, strain YPT6, stronger effect = lower value 1.03 | locus YLR268W, strain sec22, stronger effect = lower value 0.988 | locus YLR320W, strain mms22, stronger effect = lower value 0.992 | locus YLR342W, strain FKS1, stronger effect = lower value 0.994 | locus YLR357W, strain rsc2, stronger effect = lower value 0.984 | locus YLR370C, strain arc18, stronger effect = lower value 0.998 | locus YLR371W, strain rom2, stronger effect = lower value 1 | locus YLR384C, strain iki3, stronger effect = lower value 0.978 | locus YLR418C, strain cdc73, stronger effect = lower value 0.948 | locus YML016C, strain PPZ1, stronger effect = lower value 1.01 | locus YML032C, strain rad52, stronger effect = lower value 0.984 | locus YML120C, strain ndi1, stronger effect = lower value 1 | locus YML124C, strain tub3, stronger effect = lower value 0.985 | locus YMR058W, strain fet3, stronger effect = lower value 1.01 | locus YMR078C, strain ctf18, stronger effect = lower value 0.996 | locus YMR125W, strain sto1, stronger effect = lower value 1.02 | locus YMR129W, stronger effect = lower value 0.989 | locus YMR205C, strain PFK2, stronger effect = lower value 0.995 | locus YMR223W, strain ubp8, stronger effect = lower value 0.99 | locus YMR231W, strain pep5, stronger effect = lower value 1 | locus YMR263W, strain SAP30, stronger effect = lower value 0.998 | locus YMR307W, strain GAS1, stronger effect = lower value 1.08 | locus YNL067W, strain RPL9B, stronger effect = lower value 0.989 | locus YNL071W, strain lat1, stronger effect = lower value 1.01 | locus YNL153C, strain GIM3, stronger effect = lower value 1.01 | locus YNL183C, strain NPR1, stronger effect = lower value 0.935 | locus YNL209W, strain ssb2, stronger effect = lower value 0.994 | locus YNL233W, strain BNI4, stronger effect = lower value 0.991 | locus YNL248C, strain rpa49, stronger effect = lower value 0.975 | locus YNL250W, strain rad50, stronger effect = lower value 0.989 | locus YNL271C, strain bni1, stronger effect = lower value 1 | locus YNL298W, strain CLA4, stronger effect = lower value 0.985 | locus YNL307C, strain MCK1, stronger effect = lower value 0.98 | locus YNL322C, strain KRE1 (second series), stronger effect = lower value 0.971 | locus YNL322C, strain KRE1, stronger effect = lower value 1.01 | locus YNR049C, strain mso1, stronger effect = lower value 0.993 | locus YNR052C, strain pop2, stronger effect = lower value 0.991 | locus YOL012C, strain htz1 0.837 | locus YOL147C, strain pex11, stronger effect = lower value 0.983 | locus YOR001W, strain rrp6, stronger effect = lower value 1.01 | locus YOR061W, strain CKA2, stronger effect = lower value 1 | locus YOR069W, strain VPS5, stronger effect = lower value 1 | locus YOR070C, strain gyp1, stronger effect = lower value 0.993 | locus YOR080W, strain dia2, stronger effect = lower value 0.99 | locus YOR083W, strain WHI5, stronger effect = lower value 0.988 | locus YOR106W, strain vam3, stronger effect = lower value 1 | locus YOR136W, strain idh2, stronger effect = lower value 0.989 | locus YOR144C, strain elg1, stronger effect = lower value 0.991 | locus YOR184W, strain ser1, stronger effect = lower value 0.992 | locus YOR231W, strain MKK1, stronger effect = lower value 0.958 | locus YOR265W, strain rbl2, stronger effect = lower value 1.02 | locus YOR270C, strain vph1, stronger effect = lower value 0.965 | locus YOR290C, strain snf2, stronger effect = lower value 0.993 | locus YOR316C, strain cot1, stronger effect = lower value 0.989 | locus YPL051W, strain arl3, stronger effect = lower value 0.974 | locus YPL078C, strain atp4, stronger effect = lower value 0.988 | locus YPL106C, strain sse1, stronger effect = lower value 0.996 | locus YPL240C, strain hsp82, stronger effect = lower value 1 | locus YPL241C, strain CIN2, stronger effect = lower value 1 | locus YPL256C, strain CLN2, stronger effect = lower value 0.991 | locus YPR119W, strain clb2, stronger effect = lower value 0.994 | locus YPR141C, strain kar3, stronger effect = lower value 0.987 | locus YPR163C, strain tif3, stronger effect = lower value 0.98 | locus YPR167C, strain met16, stronger effect = lower value 0.979 | strain wtn01, stronger effect = lower value 0.995
